7 compounds from PubChem BioAssay (NCATS) can be followed below.

Assay [1] deals with CRL-7250. Briefly: Cytotoxic Profiling of Annotated Libraries Using Quantitative High-Throughput Screening (AID 1296008). On max response: on the % scale 0 is the no-effect control and ±100 the full control effect. The following applies: Five cell lines viability, CellTiter-Glo ATP luminescence, 48-72 h; max response: hits give low values. In outline: (§1)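 Compounds were pin-transferred onto cells and incubated 48 or 72 hr at 37 degree Celsius, 95% humidity. CellTiter-Glo was added, plates sat 10 min at room temperature, then ATP-coupled luminescence was imaged as the viability read-out.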
In general terms: In ATP-based viability assays light output follows the ATP content of the culture.

The next assay relates to HEK293. The assay is described as above. The following applies: Five cell lines viability, CellTiter-Glo ATP luminescence, 48-72 h; max response: hits give low values. In outline: as §1
For assay [2], the system named is HaCat. The description is as above. The following applies: Five cell lines viability, CellTiter-Glo ATP luminescence, 48-72 h; max response: hits give low values. In outline:
as §1

In assay [3] the test system is NIH3T3. The assay is described as above. The following applies: Five cell lines viability, CellTiter-Glo ATP luminescence, 48-72 h; max response: hits give low values. In outline:
as §1

Assay [4] concerns CRL-7250. The experiment in a line: qHTS assay to identify novel small-molecules to repurpose for Merkel cell carcinoma treatment (AID 1296009). The following applies: MCC and control cell lines, CellTiter-Glo viability, 72 h; at 44.8 µM (top of the series) unless noted. In outline: (§2)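 Cells exposed to NPC (8-point) and MIPE (11-point) compound dilutions for 72 hr at 37 degree celsius; viability read by CellTiter-Glo luminescence, normalized to no-cell and DMSO in-plate controls.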
A general note: In qHTS, concentration-response curves come from the screen itself.

Assay [5] concerns HACAT. The description is as above. The following applies: MCC and control cell lines, CellTiter-Glo viability, 72 h; at 44.8 µM (top of the series) unless noted. In outline:
as §2

The subject of the next assay is MCC-13. The description is as above. The following applies: MCC and control cell lines, CellTiter-Glo viability, 72 h; series mostly up to 46 µM. In outline:
as §2

The subject of a further assay is MCC-26. The assay is described as above. The following applies: MCC and control cell lines, CellTiter-Glo viability, 72 h; series mostly up to 46 µM. In outline:
as §2

Another assay concerns MKL-1. Described as above. The following applies: MCC and control cell lines, CellTiter-Glo viability, 72 h; series mostly up to 46 µM. In outline: as §2
Another assay has as its system UISO. The description is as above. The following applies: MCC and control cell lines, CellTiter-Glo viability, 72 h; series mostly up to 46 µM. An outline of the steps:
as §2

Another assay deals with WaGa. The description is as above. The following applies: MCC and control cell lines, CellTiter-Glo viability, 72 h; series mostly up to 46 µM. An outline of the steps:
as §2

The subject of another assay is SC27B. The experiment in a line: qHTS profiling for inhibitors of Plasmodium falciparum proliferation (AID 504749). The following applies: P. falciparum in erythrocytes, SYBR Green DNA, 72 h; series mostly up to 28.7 µM. An outline of the steps:
(§3)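 P. falciparum-infected erythrocytes (0.3% parasitemia, 2.5% hematocrit final) were exposed to compounds for 72 h at 37 C in 5% CO2, then lysed with SYBR Green buffer overnight at room temperature; parasite DNA fluorescence was normalized to artemisinin and DMSO controls.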

The test system of another assay is TAB109. Described as above. The following applies: P. falciparum in erythrocytes, SYBR Green DNA, 72 h; series mostly up to 28.7 µM. An outline of the steps:
as §3

The test system of the next assay is TAB113. The assay is described as above. The following applies: P. falciparum in erythrocytes, SYBR Green DNA, 72 h; series mostly up to 28.7 µM. In outline: as §3
In the next assay the test system is TAB165. Described as above. The following applies: P. falciparum in erythrocytes, SYBR Green DNA, 72 h; series mostly up to 28.7 µM. An outline of the steps: as §3
A further assay relates to W2. The description is as above. The following applies: P. falciparum in erythrocytes, SYBR Green DNA, 72 h; series mostly up to 28.7 µM. In outline:
as §3

In a further assay the test system is KB-3-1. The experiment in a line: Cytotoxic Profiling of Annotated Libraries Using Quantitative High-Throughput Screening (AID 1296008). On max response: on the % scale 0 is the no-effect control and ±100 the full control effect. The following applies: Five cell lines viability, CellTiter-Glo ATP luminescence, 48-72 h; max response: hits give low values. An outline of the steps: as §1
A further assay deals with MKL-2. The experiment in a line: qHTS assay to identify novel small-molecules to repurpose for Merkel cell carcinoma treatment (AID 1296009). The following applies: MCC and control cell lines, CellTiter-Glo viability, 72 h; series mostly up to 46 µM. In outline:
as §2

The next assay relates to HEK293T. The assay is described as above. The following applies: MCC and control cell lines, CellTiter-Glo viability, 72 h; at 44.8 µM (top of the series). An outline of the steps: as §2
Assay [6] has as its system NIH3T3. Described as above. The following applies: MCC and control cell lines, CellTiter-Glo viability, 72 h; at 44.8 µM (top of the series) unless noted. An outline of the steps:
as §2

Each structure is given as a SMILES string. “And” between values parts separate entries of the source, which are not always exact repeats. Identical values can stand only once. Results filed as inconclusive are left out. Unmarked numbers belong to inactive results. The source made the active and inactive calls. The call rests on the fitted dose curve; in most records, active means well fitted inhibition curve with a large enough effect; inconclusive means small, poorly fitted or top-dose-only effect; inactive means flat fitted curve, though single readings scatter.
Further: nearly all actives have a fitted effect of over 60% in size.
Potency means the concentration at half of the fitted maximal effect.

For `CC(Cc1ccccc1)NCCCCl` (stereo unspecified), the compound was called inactive in the assay with CRL-7250 [1], in the assay with HaCat [2], in the assay with CRL-7250 [4] and in the assay with HACAT [5]. The max response with HEK293 is 0.613%; in the assay with NIH3T3 [3] it was 3.33%. For the same compound, the Potency result with MCC-13, with MCC-26, with MKL-1, in the assay on UISO and in the assay with WaGa was “inactive” each time.
With `CC(C)C(Br)C(=O)NC(N)=O` (stereo unspecified), the Potency result with SC27B, with TAB109, in the assay with TAB113, in the assay on TAB165, in the assay with W2 and in the assay on MCC-13 was “inactive” each time. For the same compound, the Potency entry in the assay on MCC-26, in the assay on MKL-1, with MKL-2, in the assay on UISO and in the assay with WaGa was “inactive” in each case. Further, the result in the assay with CRL-7250 [1] and in the assay with CRL-7250 [4] was inactive. The max response in the assay on HaCat [2] was -11.8%; in the assay on KB-3-1, -15.8%; in the assay with NIH3T3 [3] it was -7.2%.
For the compound `ClCc1cccc(Cl)c1`, the max response was -10.5% in the assay with CRL-7250 [1], -1.26% with HEK293, 1.97% in the assay on HaCat [2] and 0.768% in the assay with NIH3T3 [3]. In addition, the Potency entry with MCC-13, with MCC-26, in the assay with MKL-1, in the assay with MKL-2, in the assay with UISO and with WaGa was “inactive” each time.
As for `CCCCCCCCC(=O)NCc1ccc(O)c(OC)c1`, the Potency entry with SC27B, in the assay with TAB109, with TAB113, in the assay with TAB165, in the assay with W2 and in the assay with MCC-13 was “inactive” in each case. For the same compound, the Potency result with MCC-26, in the assay with MKL-1, in the assay with MKL-2, in the assay on UISO and in the assay on WaGa was “inactive” throughout. Moreover, the max response in the assay on CRL-7250 [1] was -16.7%; with HEK293, -94.9%; with HaCat [2] it was -25.6%; with KB-3-1 it was -3.93%; in the assay on NIH3T3 [3], -70.4%.
For `Cc1nnc2n1-c1sc(CCC(=O)N3CCOCC3)cc1C(c1ccccc1Cl)=NC2`, the compound was classed as inactive with CRL-7250 [1], with HEK293, with CRL-7250 [4] and with HEK293T. Besides, the max response in the assay on KB-3-1 was -14.1% and 0.342%; in the assay with NIH3T3 [3], 2.45%. Besides, the Potency result with MCC-13, with MCC-26, in the assay on MKL-1, in the assay with MKL-2, in the assay with UISO and in the assay with WaGa was “inactive” each time.
For the compound `CCCCCCCCCCCC[N+](C)(C)CCOc1ccccc1`, the Potency is 7.08 µM (active) in the assay on SC27B; 5.01 µM (active) in the assay on TAB109; 4.47 µM (active) in the assay with TAB113; 5.62 µM (active) in the assay on TAB165; 3.79 µM (active) with W2; 18.8 µM (active) with CRL-7250 [1]. The Potency in the assay with HEK293 is 8.41 µM (active); with HaCat [2] it was 16.8 µM (active); in the assay with MCC-26, 23.7 µM (active); with MKL-1 it was 2.66 µM (active); in the assay with MKL-2 it was 1.06 µM (active); in the assay with UISO, 9.44 µM (active). Moreover, the Potency in the assay on WaGa is 4.22 µM (active).
Consider `NC(=O)OCCCc1ccccc1`, for which the Potency result in the assay with SC27B, in the assay on TAB109, with TAB113, with TAB165, in the assay with W2 and in the assay with MCC-13 was “inactive” throughout. Further, the Potency entry with MCC-26, in the assay on MKL-1, in the assay on MKL-2, in the assay with UISO and in the assay with WaGa was “inactive” each time. Besides, the compound was classed as inactive with CRL-7250 [1], in the assay with HaCat [2], with NIH3T3 [3], in the assay on CRL-7250 [4], with HACAT [5] and in the assay on NIH3T3 [6]. Moreover, the max response with KB-3-1 is -19.1%.
